“And” between values parts separate entries of the source, which are not always exact repeats. Identical values can stand only once. A number with no mark means an inactive call. Records with an inconclusive call do not appear. Entries that show only a call come without a potency. The source made the active and inactive calls. Unless noted, calls follow the shape of the dose curve; as a rule, active = well fitted curve in the direction sought with a large enough effect in the repeat runs; inconclusive = weak or mixed curves; inactive = no such curve, though single readings can be large; an effect the other way counts as inactive or inconclusive.
Columns and labels:
[1] = target: Luciferin 4-monooxygenase (Photinus pyralis) (UniProt P08659); assay: qHTS assay to identify small molecule inhibitors of firefly luciferase (AID 1224835); also: nearly all actives have a fitted effect of over 25% in size; also: potency is read from the fitted curve at half-maximal effect
Sequence of Luciferin 4-monooxygenase (Photinus pyralis) (P08659 whole entry, looked up): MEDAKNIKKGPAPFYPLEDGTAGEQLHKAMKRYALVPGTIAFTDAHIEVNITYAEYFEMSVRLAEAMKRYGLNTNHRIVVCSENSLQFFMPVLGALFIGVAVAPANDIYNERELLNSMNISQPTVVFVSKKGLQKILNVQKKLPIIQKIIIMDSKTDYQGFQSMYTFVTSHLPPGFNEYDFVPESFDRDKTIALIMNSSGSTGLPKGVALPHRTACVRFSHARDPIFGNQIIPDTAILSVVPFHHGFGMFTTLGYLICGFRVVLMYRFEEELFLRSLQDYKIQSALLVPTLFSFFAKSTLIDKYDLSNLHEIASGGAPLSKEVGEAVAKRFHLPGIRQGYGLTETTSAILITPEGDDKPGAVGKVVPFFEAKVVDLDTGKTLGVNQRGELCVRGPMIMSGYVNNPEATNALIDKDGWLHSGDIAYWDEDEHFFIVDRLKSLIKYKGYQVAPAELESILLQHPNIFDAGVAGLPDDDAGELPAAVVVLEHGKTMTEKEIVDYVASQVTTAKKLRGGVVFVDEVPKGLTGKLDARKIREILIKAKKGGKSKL
Method in brief: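 Biochemical qHTS: compounds run as interplate titrations against purified firefly enzyme, with D-luciferin and ATP each at its KM concentration. Light output recorded by CCD imaging.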

[2] = qHTS assay to identify small molecule agonists of the constitutive androstane receptor (CAR) signaling pathway - cell viability counter screen (AID 1224836); also: nearly all actives have a fitted effect of over 45% in size
Method in brief: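 23 h treatment, 37 C, 5% CO2. Cell line: HepG2 stably expressing hCAR with a CYP2B6-2.2kb construct. Co-treatment: PK11195, 0.75 uM final. Read-out: CellTiter-Fluor fluorescence intensity.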

[3] = qHTS assay to identify small molecule antagonists of the constitutive androstane receptor (CAR) signaling pathway - cell viability counter screen (AID 1224837); also: nearly all actives have a fitted effect of over 45% in size
Method in brief: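 CITCO at 50 nM final was added alongside compounds (15 concentrations) to double-stable hCAR/CYP2B6-2.2kb HepG2 cells. Following 23 hr at 37 C, cell viability was quantified by CellTiter-Fluor fluorescence intensity.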

[4] = target: Nuclear receptor subfamily 1 group I member 3 (Homo sapiens) (UniProt Q14994); assay: qHTS assay to identify small molecule antagonists of the constitutive androstane receptor (CAR) signaling pathway (AID 1224838); also: nearly all actives have a fitted effect of over 40% in size
Sequence of Nuclear receptor subfamily 1 group I member 3 (Homo sapiens) (Q14994 whole entry, looked up): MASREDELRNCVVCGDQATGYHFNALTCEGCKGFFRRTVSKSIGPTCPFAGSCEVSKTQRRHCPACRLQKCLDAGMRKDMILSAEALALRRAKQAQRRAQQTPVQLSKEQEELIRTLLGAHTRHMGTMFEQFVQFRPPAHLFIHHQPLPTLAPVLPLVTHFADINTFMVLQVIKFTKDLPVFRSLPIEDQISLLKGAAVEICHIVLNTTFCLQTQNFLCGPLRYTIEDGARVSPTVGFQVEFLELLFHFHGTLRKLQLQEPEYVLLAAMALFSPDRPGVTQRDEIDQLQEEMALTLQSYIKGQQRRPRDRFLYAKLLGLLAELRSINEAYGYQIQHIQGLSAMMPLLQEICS
Method in brief: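 Inhibition of CITCO-driven (50 nM final) CYP2B6 reporter expression is measured in HepG2 cells stably carrying hCAR. Fifteen compound concentrations are applied for 24 h at 37 C, followed by luciferase luminescence.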

[5] = target: Nuclear receptor subfamily 1 group I member 3 (Homo sapiens) (UniProt Q14994); assay: qHTS assay to identify small molecule agonists of the constitutive androstane receptor (CAR) signaling pathway (AID 1224839); also: nearly all actives have a fitted effect of over 15% in size; also: potency is read from the fitted curve at half-maximal effect
Method in brief: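 Compounds tested at 15 concentrations on HepG2 cells stably harbouring hCAR and CYP2B6-2.2kb reporter constructs, co-treated with PK11195 (0.75 uM final), 24 h at 37 C; luminescent reporter signal quantified.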

[6] = qHTS assay to identify small molecule antagonists of the estrogen related receptor signaling pathway with the pleiotropic PPARgamma coactivator (PGC) from Tox21 10K library - cell viability counter screen (AID 1224840; active = well fitted cell-killing curve with a large enough effect in the repeat runs, not every such curve was filed as active; also: nearly all actives have a fitted effect of over 40% in size)
Method in brief: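 Readout: fluorescence intensity from CellTiter-Fluor after 30 min at 37 C/5% CO2. Preceded by 17.5 h treatment of PGC/ERR cells with DMSO-dissolved compounds, added 6 h post-seeding.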

[7] = qHTS assay to identify small molecule antagonists of the estrogen related receptor signaling pathway with the pleiotropic PPARgamma coactivator (PGC) from Tox21 10K library (AID 1224841; call rule not given here; also: actives are mostly falling curves and most rising ones were filed inactive; nearly all actives have a fitted effect of over 50% in size; also: potency is read from the fitted curve at half-maximal effect)
Method in brief: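 One-Glo luminescence, measured after half an hour at room temperature, quantified reporter output of PGC/ERR cells. These had been plated at 2,000 per well, incubated 6 h, dosed with compounds in DMSO, then kept 18 h at 37 C.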

[8] = qHTS assay to identify small molecule agonists of the estrogen related receptor signaling pathway with the pleiotropic PPARgamma coactivator (PGC) from Tox21 10K library (AID 1224842); also: nearly all actives have a fitted effect of over 15% in size
Method in brief: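 PGC/ERR reporter cell line, 2,000 cells per well, incubated 6 h at 37 C before 23 nL compound in DMSO was added. After 18 h at 37 C, One-Glo luminescence read following 30 min at room temperature.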

[9] = target: Thyrotropin receptor (Homo sapiens) (UniProt P16473); assay: qHTS assay to identify small molecule agonists of the thyroid stimulating hormone receptor (TSHR) signaling pathway (AID 1224843; calls by dose curve; also: nearly all actives have a fitted effect of over 45% in size)
Sequence of Thyrotropin receptor (Homo sapiens) (P16473 whole entry, looked up): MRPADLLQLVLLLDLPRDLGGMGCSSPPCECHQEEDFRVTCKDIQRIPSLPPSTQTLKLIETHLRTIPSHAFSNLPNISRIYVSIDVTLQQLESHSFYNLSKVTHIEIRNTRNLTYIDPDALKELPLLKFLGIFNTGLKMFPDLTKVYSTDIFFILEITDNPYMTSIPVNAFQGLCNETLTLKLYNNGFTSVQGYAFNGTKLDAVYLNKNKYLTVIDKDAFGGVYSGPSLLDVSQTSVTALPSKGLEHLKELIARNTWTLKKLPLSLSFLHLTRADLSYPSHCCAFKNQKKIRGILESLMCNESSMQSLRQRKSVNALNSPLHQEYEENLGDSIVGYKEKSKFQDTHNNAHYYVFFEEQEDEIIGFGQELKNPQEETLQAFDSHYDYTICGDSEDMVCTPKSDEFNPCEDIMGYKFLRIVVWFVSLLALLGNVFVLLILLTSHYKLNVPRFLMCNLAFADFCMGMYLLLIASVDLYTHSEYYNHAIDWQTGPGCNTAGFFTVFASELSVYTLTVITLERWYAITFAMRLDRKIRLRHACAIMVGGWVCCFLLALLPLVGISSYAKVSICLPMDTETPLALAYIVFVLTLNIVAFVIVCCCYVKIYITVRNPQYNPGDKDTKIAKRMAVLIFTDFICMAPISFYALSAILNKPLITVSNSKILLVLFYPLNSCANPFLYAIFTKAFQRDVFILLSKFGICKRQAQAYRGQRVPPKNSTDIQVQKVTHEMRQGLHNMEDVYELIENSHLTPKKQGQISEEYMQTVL
Method in brief: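 Agonist-mode screen: TSHR HEK293 cells received test chemicals for half an hour at room temperature, then HTRF cAMP detection reagents for one hour prior to fluorescence measurement. Each chemical ran as a 15-concentration series, triplicated.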

[10] = qHTS assay to identify small molecule agonists of the hypoxia (HIF-1) signaling pathway - cell viability counter screen (AID 1224844; calls by dose curve; also: nearly all actives have a fitted effect of over 50% in size; also: potency is read from the fitted curve at half-maximal effect)
Method in brief: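 In this counter screen, HRE-bla ME-180 cell viability after 17 hrs of compound exposure at 37C was read by CellTiter-Glo luminescence, multiplexed with the beta-lactamase reporter measurement.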

[11] = qHTS assay to identify small molecule agonists of H2AX - cell viability counter screen (AID 1224847; calls by dose curve; also: nearly all actives have a fitted effect of over 30% in size; also: potency is read from the fitted curve at half-maximal effect)
Method in brief: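 Compounds tested at 15 concentrations were incubated 3 hr at 37C with wild-type CHO-K1 cells; cellular ATP-based luminescence (CellTiter-Glo) indicated viability.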

[12] = qHTS assay to identify small molecule antagonists of the estrogen related receptor (ERR) signaling pathway from Tox21 library (AID 1224848); also: nearly all actives have a fitted effect of over 50% in size; also: potency is read from the fitted curve at half-maximal effect
Method in brief: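 Quantitative high-throughput format: ERR reporter cells (2,000/well) pre-incubated 6 h, treated 18 h at 37 C with compounds in DMSO alongside positive and negative controls, then read by ONE-Glo luminescence.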

[13] = qHTS assay to identify small molecule agonists of the estrogen related receptor (ERR) signaling pathway from Tox21 library (AID 1224849; calls by dose curve; also: nearly all actives have a fitted effect of over 15% in size); settings: ERR reporter cell line, ONE-Glo luciferase, 18 h; at 92.4 µM (top of the series) unless noted
Method in brief: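 Luciferase activity in ERR pathway reporter cells served as the agonist readout; exposure lasted 18 h at 37 C, with ONE-Glo detection after 30 min at room temperature.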

[14] = qHTS RealTime-Glo MT Cell Viability Assay in HepG2 cells - 24 hour (AID 1224867); also: nearly all actives have a fitted effect of over 50% in size
Method in brief: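 Tox21 10K library screened in qHTS format on HepG2 cells carrying RealTime-Glo reagents. Compounds were added after a 5 h preincubation, and the luminescent signal from continuous culture was measured repeatedly during 40 h treatment.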

[15] = qHTS RealTime-Glo MT Cell Viability Assay in HEK293 cells - 32 hour (AID 1224868); also: nearly all actives have a fitted effect of over 50% in size; also: potency is read from the fitted curve at half-maximal effect
Method in brief: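 Luminescence generated by NanoLuc from substrate produced by living HEK293 cells served as the viability signal. Each value reflects the reading at its stated time point during continuous 40 h compound exposure at 37 C.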

[16] = qHTS RealTime-Glo MT Cell Viability Assay in HepG2 cells - 40 hour (AID 1224870); also: nearly all actives have a fitted effect of over 50% in size
Method in brief: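 HepG2 cells (600/well) mixed with RealTime-Glo MT reagent, settled 5 h at 37 C/5% CO2 before compound addition. Nonlytic NanoLuc luminescence from viable-cell prosubstrate reduction read repeatedly during 40 h treatment at 37 C.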

[17] = qHTS assay to identify small molecule agonists of the hypoxia (HIF-1) signaling pathway (AID 1224846; active = well fitted activation curve with a large enough effect in the signal ratio in the repeat runs, not every such curve was filed as active; the % refers to the signal ratio)
Method in brief: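 ME-180 HRE-bla reporter cells; compounds in DMSO, 17 h at 37C; read-out beta-lactamase via CCF4-AM FRET.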

[18] = A CellTox Green Cytotoxicity Assay to monitor cytotoxicity in HEK293 cells - 0 hour (AID 1224869); also: nearly all actives have a fitted effect of over 50% in size
Method in brief: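 Real-time, in one plate: 600 HEK293 cells/well with dead-cell DNA dye, pinned compound after 5 h, 37 C incubation over 40 h; viable cells give no appreciable fluorescence.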

[19] = qHTS assay to identify small molecule agonists of H2AX (AID 1224845; active = well fitted activation curve with a large enough effect in the signal ratio in the repeat runs, not every such curve was filed as active; the % refers to the signal ratio)
Method in brief: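 Wild-type CHO-K1 cells, plated overnight, exposed 3hr at 37C to 15 concentrations (0.76% DMSO final). Lysed, then HTRF anti-pH2AX (S139) cryptate and anti-H2AX-d2 antibodies, 24 hr room temperature; 665/620 nm emission read.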

| SMILES | Potency [1] | Potency [2] | Potency [3] | Potency [4] | Potency [5] | Potency [6] | Potency [7] | Potency [8] | Potency [9] | Potency [10] | Potency [11] | Potency [12] | activity change, positive = activation [13] | Potency [14] | Potency [15] | Potency [16] | Potency [17] | Potency [18] | Potency [19] |
| --- | --- | --- | --- | --- | --- | --- | --- | --- | --- | --- | --- | --- | --- | --- | --- | --- | --- | --- | --- |
| COC(=O)C(C)N(C(=O)c1ccco1)c1c(C)cccc1C (configuration not stated) | inactive | inactive | inactive | inactive | 15.3 µM (active) | inactive | inactive | inactive | inactive | inactive | inactive | inactive | -15.8% | inactive | inactive | inactive | – | – | – |
| CCN(CC)C(=O)N[C@@H]1C=C2c3cccc4[nH]cc(c34)C[C@@H]2N(C)C1 | inactive | inactive | inactive | inactive | – | inactive | – | – | inactive | inactive | inactive | – | – | inactive | inactive | inactive | inactive | inactive | – |
| O=C(N[C@H]1N=C(c2ccccc2F)c2cccc3c2N(CC3)C1=O)c1cc2ccccc2[nH]1 | inactive | inactive | inactive | inactive | inactive | – | – | – | inactive | inactive | – | – | – | – | inactive | inactive | – | inactive | inactive |
| Clc1ccc(C(c2ccc(Cl)cc2)C(Cl)Cl)cc1 | inactive | inactive | inactive | inactive | 49.3 µM (active) and 21.7 µM (active) | inactive | inactive | inactive | inactive | 49 µM (active) | 80 µM (active) | – | -36.3% and -43.8% | inactive | 49.8 µM (active) and 43.6 µM (active) | inactive | – | inactive | – |
| N#Cc1c[nH]cc1-c1cccc2c1OC(F)(F)O2 | inactive | inactive | inactive | – | – | – | 19.3 µM (active) | inactive | – | inactive | – | 27.3 µM (active) | -48.5% | inactive | 6.92 µM (active) | inactive | – | inactive | inactive |
| O=C(N[C@@H]1N=C(c2ccccc2F)c2cccc3c2N(CC3)C1=O)c1cc2ccccc2[nH]1 | 9.77 µM (active) | inactive | inactive | inactive | 2.98 µM (active) | inactive | – | – | inactive | inactive | inactive | – | – | – | inactive | – | – | – | – |
| O=[N+]([O-])c1cccc2cccc([N+](=O)[O-])c12 | inactive | inactive | inactive | inactive | 54.7 µM (active) | inactive | – | – | – | inactive | – | – | – | inactive | inactive | inactive | inactive | inactive | – |
| CCO/N=C(\CC)C1=C(O)CC(c2c(C)cc(C)cc2C)CC1=O (configuration not stated) | inactive | inactive | inactive | inactive | inactive | inactive | – | – | – | inactive | inactive | – | – | inactive | – | inactive | inactive | inactive | inactive |
| CCCCC/C=C\C/C=C\C/C=C\C/C=C\CCCC(=O)NCC(=O)O | inactive | inactive | inactive | inactive | inactive | inactive | – | – | – | inactive | – | – | – | inactive | inactive | inactive | – | – | – |
| CC(Cl)CCl (configuration not stated) | inactive | inactive | inactive | inactive | inactive | – | – | – | inactive | inactive | inactive | – | – | inactive | – | inactive | inactive | – | inactive |
| CCC1COC(Cn2cncn2)(c2ccc(Cl)cc2Cl)O1 (configuration not stated) | inactive | inactive | inactive | inactive | – | – | 61.1 µM (active) | – | inactive | inactive | – | 61.1 µM (active) | -57.5% | – | – | inactive | inactive | inactive | – |
| COc1c2c(cc3c1OCO3)CCN(C)C2 | inactive | inactive | inactive | inactive | – | inactive | – | – | inactive | inactive | inactive | – | – | – | inactive | inactive | inactive | inactive | inactive |
| CN1C(=O)[C@@H](NC(=O)c2cc3ccccc3[nH]2)N=C(c2ccccc2)c2ccccc21 | inactive | inactive | inactive | inactive | inactive | – | – | inactive | inactive | inactive | – | – | -21.2% [at 42.5 µM] | – | inactive | inactive | – | inactive | – |
| CC(Cc1ccc(OCC(=O)O)cc1)NCC(O)c1csc(C(F)(F)F)n1 (configuration not stated) | inactive | inactive | inactive | inactive | inactive | inactive | inactive | – | inactive | inactive | inactive | inactive | 13.9% | inactive | inactive | inactive | inactive | inactive | – |
| CC(C)NCC(O)c1ccccc1Cl (configuration not stated) | inactive | inactive | inactive | inactive | inactive | – | inactive | – | – | inactive | inactive | inactive | 0.518% [at 42.5 µM] | inactive | inactive | inactive | inactive | inactive | inactive |
| NC1CCC(CC2CCC(N)CC2)CC1 (configuration not stated) | inactive | inactive | inactive | inactive | inactive | – | – | – | – | inactive | – | – | – | inactive | – | inactive | – | inactive | – |
| Cc1ccn2nc(S(=O)(=O)Nc3c(F)cccc3F)nc2n1 | inactive | inactive | inactive | inactive | inactive | inactive | inactive | inactive | inactive | inactive | – | inactive | 1.87% | inactive | inactive | inactive | – | inactive | inactive |
